These results are taken from PubChem BioAssay (NCI).

Common to all, as to experiment: NCI-60 one-dose screen, 48 h (100 = growth as untreated, 0 = no growth, -100 = all killed)
The subject of one experiment is SK-MEL-2 melanoma. Particulars: 10 µM.
Another experiment deals with EKVX NSCLC. Particulars: 10 µM.
For a further experiment, the system named is SN12C renal. Particulars: 10 µM.
The next experiment has as its system TK-10 renal.
The next experiment concerns ACHN renal. Particulars: 10 µM.
The subject of another experiment is CAKI-1 renal. Particulars: 10 µM.
The test system of another experiment is A498 renal. As to conditions: 10 µM.
In another experiment the test system is CCRF-CEM leukemia. As to conditions: 10 µM.
The next experiment has as its system MOLT-4 leukemia. As to conditions: 10 µM.
In the next experiment the test system is RPMI-8226 leukemia. As to conditions: 10 µM.
The next experiment concerns OVCAR-8 ovarian. Particulars: 10 µM.
Another experiment deals with OVCAR-5 ovarian. As to conditions: 10 µM.
The subject of a further experiment is OVCAR-4 ovarian. As to conditions: 10 µM.
Another experiment concerns SK-OV-3 ovarian. Particulars: 10 µM.
The next experiment concerns IGROV1 ovarian. Particulars: 10 µM.
The test system of a further experiment is OVCAR-3 ovarian. Particulars: 10 µM.
Another experiment concerns HS 578T breast. As to conditions: 10 µM.
For a further experiment, the system named is NCI/ADR-RES ovarian. As to conditions: 10 µM.
Another experiment relates to SR leukemia. As to conditions: 10 µM.

Where “and” joins values, the source holds several entries; their conditions need not be identical. Equal values may be shown once. About 83,000 compounds went through this panel and 20% of them were active in at least one assay; those are over-represented in the sample as a whole.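 Interpretation: 100, growth as untreated; towards 0, rising growth inhibition; 0, no net growth; 0 to -100, cell death. Compounds scoring below 10 were considered active.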 Unmarked numbers belong to inactive results. Calls of active or inactive are those of the source.

Consider `CCOC(=O)c1cc(/C=C/c2cccc(Cl)c2)on1`, for which the growth in the experiment with SK-MEL-2 melanoma is 113%; with EKVX NSCLC, 75.4%; with SN12C renal it was 86.2%; in the experiment on TK-10 renal (10 µM unless noted), 111%; in the experiment on ACHN renal it was 90.9%; in the experiment with CAKI-1 renal it was 91.3%. The growth in the experiment on A498 renal was 110%; with CCRF-CEM leukemia, 67%; in the experiment on MOLT-4 leukemia, 99.9%; in the experiment with RPMI-8226 leukemia, 4.16% (active); in the experiment with OVCAR-8 ovarian it was 99.5%; in the experiment on OVCAR-5 ovarian, 101%. For the same molecule, the growth was 83.7% in the experiment on OVCAR-4 ovarian; 111% with SK-OV-3 ovarian; 93.9% in the experiment with IGROV1 ovarian; 99.1% with OVCAR-3 ovarian; 76.4% in the experiment with HS 578T breast; 91% with NCI/ADR-RES ovarian.
With `CC(=O)c1sc2c(c1OC(=O)c1ccc(Cl)cc1Cl)c(=O)n(-c1ccccc1)c(=S)n2-c1ccccc1`, the growth in the experiment with SK-MEL-2 melanoma is -43.9% (active); in the experiment with EKVX NSCLC, 51.4%; in the experiment with SN12C renal, 13.4%; with TK-10 renal (10 µM), -9.03% (active); in the experiment with TK-10 renal (100 µM), 2.01% (active) and -66.5% (active); in the experiment with ACHN renal, -18.2% (active). Moreover, the growth was 13.5% in the experiment on CAKI-1 renal; -41.9% (active) with A498 renal; -24.2% (active) in the experiment with CCRF-CEM leukemia; -11.4% (active) in the experiment with MOLT-4 leukemia; -10.4% (active) in the experiment on SR leukemia; -43.1% (active) in the experiment on RPMI-8226 leukemia. In addition, the growth is -4.64% (active) with OVCAR-5 ovarian; 5.36% (active) in the experiment on SK-OV-3 ovarian; 24.1% in the experiment on OVCAR-3 ovarian; -26.8% (active) in the experiment with HS 578T breast; 7.59% (active) in the experiment on NCI/ADR-RES ovarian.
As for `Cc1cc(C(C)(C)C)cc(C)c1Br`, the growth is 105% with SK-MEL-2 melanoma; 100% in the experiment with EKVX NSCLC; 100% with SN12C renal; 113% in the experiment on TK-10 renal (10 µM unless noted); 104% in the experiment on ACHN renal; 93.5% with CAKI-1 renal. The growth in the experiment with A498 renal was 104%; in the experiment on CCRF-CEM leukemia, 92.2%; in the experiment on MOLT-4 leukemia it was 99%; in the experiment with SR leukemia, 84.9%; in the experiment with RPMI-8226 leukemia, 95.1%; with OVCAR-8 ovarian, 111%. Also, the growth in the experiment on OVCAR-5 ovarian was 105%; in the experiment with OVCAR-4 ovarian, 115%; with SK-OV-3 ovarian it was 108%; in the experiment on IGROV1 ovarian, 112%; in the experiment with OVCAR-3 ovarian, 120%; in the experiment with HS 578T breast, 99.6%. In addition, the growth in the experiment on NCI/ADR-RES ovarian was 111%.
With `O=C1c2ccccc2C(=O)N1OCc1ccccc1`, the growth is 96.7% with SK-MEL-2 melanoma; 98.7% in the experiment with EKVX NSCLC; 110% with SN12C renal; 133% in the experiment with TK-10 renal (10 µM unless noted); 101% with ACHN renal; 95.2% with CAKI-1 renal. For the same molecule, the growth in the experiment with A498 renal is 134%; in the experiment on CCRF-CEM leukemia, 97.3%; with MOLT-4 leukemia it was 93.7%; in the experiment on SR leukemia, 93.4%; in the experiment with RPMI-8226 leukemia, 102%; in the experiment on OVCAR-8 ovarian, 105%. Further, the growth was 97.2% with OVCAR-5 ovarian; 94.4% in the experiment on IGROV1 ovarian; 105% in the experiment on OVCAR-3 ovarian; 113% with HS 578T breast; 116% with NCI/ADR-RES ovarian.
Take `CCCCC1(CC)COC(CCC)OC1` (stereo not given): the growth with SK-MEL-2 melanoma is 104%; in the experiment on EKVX NSCLC, 93.1%; in the experiment with SN12C renal, 97.6%; with TK-10 renal (10 µM unless noted), 101%; in the experiment with ACHN renal it was 99.2%; in the experiment with CAKI-1 renal, 84.2%. Besides, the growth was 127% with A498 renal; 102% with CCRF-CEM leukemia; 103% in the experiment with MOLT-4 leukemia; 106% in the experiment with SR leukemia; 102% with RPMI-8226 leukemia; 101% in the experiment on OVCAR-8 ovarian. For the same molecule, the growth in the experiment on OVCAR-5 ovarian was 95.9%; with OVCAR-4 ovarian, 115%; with SK-OV-3 ovarian, 104%; with IGROV1 ovarian, 129%; in the experiment with OVCAR-3 ovarian, 108%; with HS 578T breast it was 109%. Besides, in the experiment on NCI/ADR-RES ovarian, the growth is 105%.
In the case of `Nc1ncnc2[nH]ncc12`, the growth was -14.1% (active) in the experiment on SK-MEL-2 melanoma; 30.4% with EKVX NSCLC; 14% with SN12C renal; 1.19% (active) with TK-10 renal (10 µM unless noted); 8.29% (active) in the experiment with ACHN renal; -9.29% (active) in the experiment with CAKI-1 renal. Further, the growth in the experiment on A498 renal is 8.78% (active); with CCRF-CEM leukemia, 13.1%; in the experiment with MOLT-4 leukemia it was 25.9%; in the experiment on SR leukemia, 26.1%; with RPMI-8226 leukemia, 8.64% (active); in the experiment on OVCAR-8 ovarian, 6.29% (active). For the same molecule, the growth was 20.5% in the experiment on OVCAR-5 ovarian; -5.84% (active) with OVCAR-4 ovarian; 6.63% (active) in the experiment on IGROV1 ovarian; -22.2% (active) in the experiment on OVCAR-3 ovarian; 37.3% with HS 578T breast; 0.445% (active) in the experiment on NCI/ADR-RES ovarian.
Turning to `O=C(Cc1nc2ccc([N+](=O)[O-])cc2nc1CC(=O)c1ccccc1)c1ccccc1`, the growth is 103% in the experiment on SK-MEL-2 melanoma; 55.8% with EKVX NSCLC; 75% with SN12C renal; 104% in the experiment on TK-10 renal (10 µM unless noted); 57% in the experiment with ACHN renal; 62.9% with CAKI-1 renal. The growth in the experiment on A498 renal is 132%; in the experiment with CCRF-CEM leukemia it was 40.5%; in the experiment on MOLT-4 leukemia it was 54.2%; in the experiment with RPMI-8226 leukemia it was 42.9%; in the experiment with OVCAR-8 ovarian it was 50%; in the experiment on OVCAR-5 ovarian it was 89.6%. In addition, the growth in the experiment with OVCAR-4 ovarian is 34.3%; in the experiment on SK-OV-3 ovarian it was 103%; in the experiment on IGROV1 ovarian it was 79.2%; in the experiment with OVCAR-3 ovarian, 60.1%; in the experiment on HS 578T breast it was 51.6%; in the experiment with NCI/ADR-RES ovarian it was 29.8%.
`CCN(CC)CCCC(C)Nc1ccnc(/C=C/c2ccc(Cl)cc2)c1` (stereo not given): the growth was -69.4% (active) with SK-MEL-2 melanoma; 50.5% with EKVX NSCLC; 61.1% in the experiment on SN12C renal; -38.8% (active) in the experiment with TK-10 renal (10 µM unless noted); 35.2% in the experiment with ACHN renal; 18.1% with CAKI-1 renal. Moreover, the growth is 22.2% in the experiment with A498 renal; 6.37% (active) with CCRF-CEM leukemia; 13.3% with MOLT-4 leukemia; -19% (active) with SR leukemia; -26.3% (active) in the experiment with RPMI-8226 leukemia; 14.8% with OVCAR-8 ovarian. The growth in the experiment with OVCAR-5 ovarian is 47.1%; in the experiment on OVCAR-4 ovarian it was 15.4%; with SK-OV-3 ovarian, 72.8%; in the experiment on IGROV1 ovarian, 41.2%; with OVCAR-3 ovarian, 26.5%; with HS 578T breast, 47.1%. Besides, the growth with NCI/ADR-RES ovarian was 56.1%.
